PKA-R1A activ: activators of PKA-R1A complex; P00514+P68181; PKA-R1A dissociation, Cy5-IP20 fluorescence polarization; scaled: DMSO 0%, 113 µM cGMP 100%; activation, % at 11.4 µM; 0.083% of 340,000 active; AID 504707;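 active = percent activation above the mean of all tested compounds plus 3 SD, cut at about 19% in these data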;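 note: higher means more PKAc released from R1A so a rise in polarization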
SUMO Mot1 rescue: inhibitors of SUMOylation pathway: yeast Mot1-301 growth rescue; S. cerevisiae Mot1-301 growth rescue, ATP luminescence, 38.5C; percent above DMSO median, 100 means doubled; growth rescue, % at 18.8 µM; 1% of 320,000 active; AID 2716;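 active = every valid replicate shows activation above 250% relative to neutral control wells; inactive = the rest, any valid replicate at or below 250%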
MsrA act: activators of bovine methionine sulfoxide reductase A; AID 602163; 0.3% of 360,000 active; activation, % at 10.6 µM; purified bovine MsrA, absorbance read-out; in the data active = activation above about 7.5%
PKA-R2B act: activates the human PKA-R2B holoenzyme complex; P22694+P31323; PKA-R2B holoenzyme dissociation, Cy5-IP20 fluorescence polarization; R2B truncated from residue 108, S112A mutant; 0% DMSO only, 100% 113 µM cGMP; activation, % at 11.4 µM; 0.079% of 340,000 active; AID 504700;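 active = activation above a cutoff set at the mean over all compounds plus 3 SD, cut at about 18% in these data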;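 note: higher means more holoenzyme dissociation and a rise in polarization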
Target sequence (P31323 whole entry, looked up, other chains not shown, the tested form may be a part): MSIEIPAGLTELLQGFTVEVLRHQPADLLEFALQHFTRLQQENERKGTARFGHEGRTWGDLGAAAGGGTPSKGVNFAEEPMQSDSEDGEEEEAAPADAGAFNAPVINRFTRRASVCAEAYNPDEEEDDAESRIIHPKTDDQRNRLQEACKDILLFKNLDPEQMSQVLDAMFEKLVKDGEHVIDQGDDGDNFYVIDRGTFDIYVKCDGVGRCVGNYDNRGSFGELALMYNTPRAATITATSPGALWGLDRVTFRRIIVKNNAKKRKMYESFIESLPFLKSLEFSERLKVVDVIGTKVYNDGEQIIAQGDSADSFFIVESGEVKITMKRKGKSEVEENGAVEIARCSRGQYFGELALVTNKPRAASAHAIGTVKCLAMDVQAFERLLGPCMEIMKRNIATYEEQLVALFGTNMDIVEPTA
MsrA inh: inhibitors of bovine MsrA. 0.75% of 360,000 active. AID 651718. inhibition, % at 15.5 µM. purified bovine MsrA, absorbance read-out; in the data active = inhibition above about 4.5%
Mot1 SUMO dose: yeast SUMO pathway inhibition in dose response. shares compounds with SUMO Mot1 rescue. S. cerevisiae Mot1-301 galactose growth, ATP luminescence, 24 h; -100 = growth of slx-deleted rescue strain. growth activity, percent, % at 42 µM. 2,300 tested, under 10 active. AID 493004;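 active = Signal drops as the depositor expects, and the fitted half-maximal dose is no more than ten times the top valid tested dose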;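 note: more negative values mean stronger growth rescue toward the control strain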
Of the large screens only hits and unclear results are named; the others gave an inactive call (follow-up assays come after a bar, where shown). Only some compounds are listed: those with a hit (about 2% of all), similar ones and a draw of the others.

C/C(=N\NC(=S)Nc1ccccc1)C1Cc2ccccc2C(=O)O1 (stereo unspecified)	SUMO Mot1 rescue 393 (no result: PKA-R1A activ, PKA-R2B act) | Mot1 SUMO dose inactive
c1ccc(SCc2nc3ccccc3[nH]2)cc1	none
Oc1ccc(/C=N/n2cc(-c3ccccc3)[nH]c2=S)cc1	none (no result: SUMO Mot1 rescue)
CCCCCC(=O)NC1CCCCN(C)C1=O (stereo unspecified)	none (no result: PKA-R1A activ, SUMO Mot1 rescue, MsrA act, PKA-R2B act)
COc1ccc2[nH]cc(CCNS(=O)(=O)c3ccc(C)cc3)c2c1	SUMO Mot1 rescue 484 | Mot1 SUMO dose inactive
CCOC(=O)CN1CCCc2nc(C)c(C)cc21	none (no result: PKA-R1A activ, SUMO Mot1 rescue, MsrA act, PKA-R2B act)
Nc1[nH]c(C(=O)c2ccccc2)c(-c2cccc3ccccc23)c1C(=O)NCc1ccc(F)c(F)c1	none (no result: PKA-R1A activ, SUMO Mot1 rescue, MsrA act, PKA-R2B act)
CCOc1ccc(N2CC(C(=O)OC)CC2=O)cc1 (stereo unspecified)	SUMO Mot1 rescue 385 | Mot1 SUMO dose inactive
c1ccc(CCCc2nc(-c3cccnc3)no2)cc1	SUMO Mot1 rescue 628 | Mot1 SUMO dose inactive
Nc1[nH]c(C(=O)c2ccc(Br)cc2)c(-c2ccc(Cl)cc2[N+](=O)[O-])c1C(=O)NCCc1c[nH]c2ccccc12	none (no result: PKA-R1A activ, SUMO Mot1 rescue, MsrA act, PKA-R2B act)
C#CCOCCOCCOCCNc1nc(N2CCN(C(=O)CCCCCCCCCCNC(=O)[C@H]([C@@H](C)CC)n3cc(CCCCCN)nn3)CC2)nc(N2CCN(C(=O)CCCCCCCCCCNC(=O)[C@H]([C@@H](C)CC)n3cc(CCCCN=C(N)N)nn3)CC2)n1	none (no result: MsrA inh)
O=C(O)c1ccc(OCC(O)Cn2c3ccccc3c3ccccc32)cc1 (stereo unspecified)	none
COc1ccc(OC)c(NC(=O)CN(C)S(=O)(=O)c2ccc(Cl)cc2)c1	SUMO Mot1 rescue 415 | Mot1 SUMO dose inactive
O=C(COc1ccccc1)NC1CCS(=O)(=O)C1 (stereo unspecified)	none
O=c1cnc2ccccc2n1Cc1ccccc1C(F)(F)F	SUMO Mot1 rescue 515 | Mot1 SUMO dose inactive
c1ccc2[nH]c(CSc3nccs3)nc2c1	SUMO Mot1 rescue 371 | Mot1 SUMO dose inactive
CCN(CC)C(=O)Cn1cc(S(=O)(=O)CC(=O)NCCc2ccc(OC)c(OC)c2)c2ccccc21	SUMO Mot1 rescue 383.6 | Mot1 SUMO dose inactive
CCCCNC(=O)C1C2C=CC3(CN(Cc4ccc(C)cc4)C(=O)C13)O2 (stereo unspecified)	SUMO Mot1 rescue 858.7 | Mot1 SUMO dose inactive
Cc1cc(Cl)c2oc(C(=O)NC3CCC(O)CC3)c(C)c2c1 (stereo unspecified)	SUMO Mot1 rescue active | Mot1 SUMO dose inactive
NC(=O)NC(=O)CSc1nc(C2CCCCC2)n(-c2ccccc2)n1	SUMO Mot1 rescue 685.3 | Mot1 SUMO dose inactive
O=S(Cc1ccc(Cl)cc1)c1ncc(CO)n1Cc1ccccc1 (stereo unspecified)	none
Oc1cccc(/C=N/N2CCN(c3ccccn3)CC2)c1	SUMO Mot1 rescue 547.1 | Mot1 SUMO dose inactive
COc1cc(/C=N/NC(=O)c2cccnc2)ccc1OCC(=O)N1CCOCC1	SUMO Mot1 rescue 768 | Mot1 SUMO dose inactive
COc1ccc(CN2CCNC(=O)C2CC(=O)NCc2cn3ccc(C)cc3n2)c(OC)c1 (stereo unspecified)	SUMO Mot1 rescue 838 | Mot1 SUMO dose inactive
Cc1c(C(=O)N2CCOCC2)c(S(=O)(=O)Nc2cccc(Br)c2)c(C)n1C	SUMO Mot1 rescue 553 | Mot1 SUMO dose inactive
OC(COc1ccccc1)Cn1c2ccccc2c2ccccc21 (stereo unspecified)	SUMO Mot1 rescue 374 | Mot1 SUMO dose inactive
Cc1ccc(S(=O)(=O)NCCNS(=O)(=O)c2ccc(C)cc2)cc1	none
O=C(Cc1cccs1)Nc1nnc(-c2ccncc2)s1	SUMO Mot1 rescue active | Mot1 SUMO dose inactive
Cc1ncsc1CCC(=O)N1CCCC(Nc2ccc(C(C)C)cc2)C1 (stereo unspecified)	none
N#Cc1ccc(CN2CCN(C(=O)C3CC(=O)N(c4ccc5c(c4)OCCO5)C3)CC2)cc1 (stereo unspecified)	none (no result: SUMO Mot1 rescue)
O=C(O)c1cccc(C(=O)O)c1S(=O)Cc1ccccc1 (stereo unspecified)	none (no result: PKA-R1A activ, SUMO Mot1 rescue, MsrA act, PKA-R2B act)
Cc1ccc(C(=O)Nc2c[nH]c(=O)[nH]c2=O)cc1	none
CN1CCCCC(NC(=O)CCCl)C1=O (stereo unspecified)	none (no result: PKA-R1A activ, SUMO Mot1 rescue, MsrA act, PKA-R2B act)
C[C@@H]1CCCCO[C@@H](CN(C)CC2CCCCC2)[C@@H](C)CN([C@H](C)CO)C(=O)c2cc(NC(=O)Nc3ccc4c(c3)OCO4)ccc2O1	none (no result: PKA-R1A activ, SUMO Mot1 rescue, MsrA act, PKA-R2B act)
O=C(O)c1ccccc1S(=O)CCO (stereo unspecified)	none
CC1CC(c2ccccc2)NS(=O)(=O)O1 (stereo unspecified)	SUMO Mot1 rescue 518 | Mot1 SUMO dose inactive
CCOC(=O)c1ccccc1NC(=O)C1CC(=O)N(C2CCCCC2)C1 (stereo unspecified)	SUMO Mot1 rescue 385 | Mot1 SUMO dose inactive
COC(=O)CSc1nnc(C)n1-c1ccc(C)cc1	none
O=c1c2ccccc2oc2ccc(NCCCN3CCOCC3)cc12	none
O=C(Nc1cccc(Cl)c1)OCc1cncs1	SUMO Mot1 rescue active | Mot1 SUMO dose inactive
CCc1c(Cc2ccccc2)ncn1CCc1ccccc1OC	none (no result: PKA-R1A activ, SUMO Mot1 rescue, MsrA act, PKA-R2B act)
CCOC(=O)C(NC(=O)c1ccccc1)(N1CCOCC1)C(F)(F)F (stereo unspecified)	SUMO Mot1 rescue active | Mot1 SUMO dose inactive
O=C(N/N=C/c1cc(Br)c(O)c(Br)c1O)c1ccc2c(c1)OCCO2	none
CN(C)c1ncnc2c1ncn2[C@H]1CN(Cc2ccc3c(c2)OCO3)C[C@@H](CO)O1	none (no result: PKA-R1A activ, SUMO Mot1 rescue, PKA-R2B act)
CCCCc1c(-c2ccccc2OC)ncn1Cc1cccc(C)c1	none (no result: PKA-R1A activ, SUMO Mot1 rescue, MsrA act, PKA-R2B act)
CCCCCC(=O)OCc1ccc(C2=CC(=O)CC(C)(C)C2=O)cc1	none (no result: SUMO Mot1 rescue)
C=CCN1C(=O)c2n[nH]c(C(C)C)c2C1c1ccc2c(c1)OCO2 (stereo unspecified)	none (no result: PKA-R1A activ, SUMO Mot1 rescue, MsrA act, PKA-R2B act)
COc1ccc(N(Cc2ccccc2)S(=O)(=O)c2cccc(C(=O)Nc3ccccn3)c2)cc1	none
CCOC(=O)C1CCN(CC(O)COCc2ccccc2)CC1 (stereo unspecified)	SUMO Mot1 rescue 554 | Mot1 SUMO dose inactive
O=C(COC(=O)c1c(F)cccc1F)c1ccc[nH]1	SUMO Mot1 rescue 596 (no result: PKA-R1A activ, MsrA act, PKA-R2B act, MsrA inh) | Mot1 SUMO dose inactive
Cc1ccc(-c2[nH]ncc2CNCCc2cnn(-c3ccccc3)c2)cc1C	SUMO Mot1 rescue 923 | Mot1 SUMO dose inactive
CC1(Cc2ccc3c(c2)OCO3)C(=O)Nc2c(Cl)ccc(Cl)c21 (stereo unspecified)	none (no result: PKA-R1A activ, SUMO Mot1 rescue, PKA-R2B act)
NC(=O)c1c(N)[nH]c(C(=O)c2ccccc2)c1-c1ccc2ccccc2c1	none (no result: PKA-R1A activ, SUMO Mot1 rescue, MsrA act, PKA-R2B act)
CCc1ccc(CNCc2cccs2)cc1	none
O=C(NN=Cc1c(F)c(F)c(F)c(F)c1F)c1ccc(NS(=O)(=O)c2cccs2)cc1	none
CCOC(=O)/C(C#N)=C1/SC(CC)C(=O)N1c1ccc(C)cc1 (stereo unspecified)	none
COCC(=O)n1nc(-c2ccc(Cl)cc2)nc1NCc1ccc(F)cc1	SUMO Mot1 rescue 539 | Mot1 SUMO dose inactive
